Laboratory results published in the supplement of paper PMC8728848.
Only a selection was taken, and the strongest signals are over-represented in it overall.

Experiments:
Experiment in all cases: glycan array binding signal (z-score within array); higher = stronger binding
Settings in all cases: glycan notation: IUPAC condensed, linker removed
[1] = molecular target: Fuc(a1-3)[Gal(b1-4)]GlcNAc
Procedure, shortened: (§1)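 Arrays were curated from the Consortium for Functional Glycomics database, 3228 in total, and kept only where the protein sequence was available. Binding is expressed as a within-array Z-score. This score was averaged across arrays of the same protein sequence at different concentrations or buffers and across linkers, and negative values can be read as non-binding.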

[2] = molecular target: Fuc(a1-3)[Gal3S(b1-4)]GlcNAc
Procedure, shortened: as §1

Gal(a1-2)Gal = molecular target: Gal(a1-2)Gal
Procedure, shortened: as §1

Gal(b1-2)Gal = molecular target: Gal(b1-2)Gal
Procedure, shortened: as §1

[3] = molecular target: Gal3S(b1-3)[Fuc(a1-4)]GlcNAc
Procedure, shortened: as §1

Glc(b1-4)Glc = molecular target: Glc(b1-4)Glc
Procedure, shortened: as §1

[4] = molecular target: GlcNAc(a1-6)Gal(b1-4)GlcNAc
Procedure, shortened: as §1

GlcNAc(b1-3)GalNAc = molecular target: GlcNAc(b1-3)GalNAc
Procedure, shortened: as §1

[5] = molecular target: GlcNAc(b1-4)[GlcNAc(b1-6)]GalNAc
Procedure, shortened: as §1

[6] = molecular target: Man(a1-2)Man(a1-2)Man(a1-3)[Man(a1-2)Man(a1-3)[Man(a1-2)Man(a1-6)]Man(a1-6)]Man(b1-4)GlcNAc(b1-4)GlcNAc
Procedure, shortened: as §1

[7] = molecular target: Man(a1-2)Man(a1-2)Man(a1-3)[Man(a1-2)Man(a1-6)[Man(a1-3)]Man(a1-6)]Man(b1-4)GlcNAc(b1-4)GlcNAc
Procedure, shortened: as §1

[8] = molecular target: Man(a1-2)Man(a1-3)[Man(a1-6)]Man(a1-6)[Man(a1-2)Man(a1-3)]Man(b1-4)GlcNAc(b1-4)GlcNAc
Procedure, shortened: as §1

[9] = molecular target: Man(a1-3)[Man(a1-6)]Man(a1-6)[Man(a1-3)]Man(b1-4)GlcNAc(b1-4)GlcNAc
Procedure, shortened: as §1

[10] = molecular target: Man(a1-3)[Man(a1-6)]Man(b1-4)GlcNAc(b1-4)GlcNAc
Procedure, shortened: as §1

[11] = molecular target: Neu5Ac(a2-3)Gal(b1-3)[Fuc(a1-4)]GlcNAc
Procedure, shortened: as §1

[12] = molecular target: Neu5Ac(a2-3)[GalNAc(b1-4)]Gal(b1-4)Glc
Procedure, shortened: as §1

[13] = molecular target: Neu5Ac(a2-6)GalNAc(b1-4)GlcNAc
Procedure, shortened: as §1

[14] = molecular target: Neu5Ac(a2-8)Neu5Ac(a2-3)[GalNAc(b1-4)]Gal(b1-4)Glc
Procedure, shortened: as §1

B1: FBG2 (Homo sapiens), Q9NRD1 (protein)
chain: MDAPHSKAALDSINELPENILLELFTHVPARQLLLNCRLVCSLWRDLIDLMTLWKRKCLREGFITKDWDQPVADWKIFYFLRSLHRNLLRNPCAEEDMFAWQIDFNGGDRWKVESLPGAHGTDFPDPKVKKYFVTSYEMCLKSQLVDLVAEGYWEELLDTFRPDIVVKDWFAARADCGCTYQLKVQLASADYFVLASFEPPPVTIQQWNNATWTEVSYTFSDYPRGVRYILFQHGGRDTQYWAGWYGPRVTNSSIVVSPKMTRNQASSEAQPGQKHGQEEAAQSPYRAVVQIFPPPVTIQQWNNATWTEVSYTFSDYPRGVRYILFQHGGRDTQYWAGWYGPRVTNSSIVVSPKMTRNQASSEAQPGQKHGQEEAAQSPYRAVVQI
glycan array binding signal (z-score) [1]: -0.537 | glycan array binding signal (z-score) [2]: -0.236 | glycan array binding signal (z-score) (Gal(a1-2)Gal): -0.526 | glycan array binding signal (z-score) (Gal(b1-2)Gal): -0.363 | glycan array binding signal (z-score) [3]: 1.01 | glycan array binding signal (z-score) (Glc(b1-4)Glc): -0.116 | glycan array binding signal (z-score) [4]: -0.895 | glycan array binding signal (z-score) (GlcNAc(b1-3)GalNAc): -0.923 | glycan array binding signal (z-score) [5]: -0.787 | glycan array binding signal (z-score) [6]: 3.27 | glycan array binding signal (z-score) [7]: 3.69 | glycan array binding signal (z-score) [8]: 3.61 | glycan array binding signal (z-score) [9]: 4.08 | glycan array binding signal (z-score) [10]: 3.91 | glycan array binding signal (z-score) [11]: -0.752 | glycan array binding signal (z-score) [12]: -0.116 | glycan array binding signal (z-score) [13]: -0.582 | glycan array binding signal (z-score) [14]: -0.018
